From PubChem BioAssay (NCATS)
Values joined by “and” are separate entries in the source; they are usually repeats but may differ in a detail not shown here. Equal entries are not always repeated. Results filed as inconclusive are left out. The source holds several records for some structures; these can differ, active in one and inactive in another. Values without a mark were called inactive. Active and inactive are the calls of the source. Calls come from the whole dose curve; as a rule, active = well fitted cell-killing curve with a large enough effect in the repeat runs; inconclusive = weak or mixed curves; inactive = flat fitted curve, though single readings scatter.

Experiment: qHTS assay for small molecule agonists of the antioxidant response element (ARE) signaling pathway measured by Nrf2-dependant transcriptional activity - cell viability counter screen (AID 720653)
Conditions: ARE-bla HepG2 viability, CellTiter-Glo ATP luminescence, 16 h; max response: hits give low values
Excerpt: National Center for Advancing Translational Sciences [NCATS] NIH Chemical Genomics Center [NCGC] U.S. Environmental Protection Agency [EPA] National Institutes of Environmental Health Sciences [NIEHS] National Toxicology Program [NTP] Assay Overview: Oxidative stress has been implicated in the pathogenesis of a variety of diseases ranging from cancer to neurodegeneration. The antioxidant response element (ARE) signaling pathway plays an important role in the amelioration of oxidative stress. The CellSensor ARE-bla HepG2 cell line (Invitrogen) can be used for analyzing the Nrf2/antioxidant response signaling pathway. Nrf2 (NF-E2-related factor 2) and Nrf1 are transcription factors that bind to AREs and activate these genes. The CellSensor ARE-bla HepG2 cell line contains a beta-lactamase reporter gene under control of the Antioxidant Response Element (ARE) stably integrated into HepG2 cells. The activation of the report gene under culture conditions can be detected by fluorescence intensity. The cytotoxicity of the compounds against the ARE-bla HepG2 cell line was quantified by measuring the intracellular ATP content.
Assay Protocol Summary: ARE-bla HepG2 cells were dispensed at 2,000 cells/5 ul/well in 1536-well black wall/clear bottom plates using a Multidrop Combi (ThermoFisher Scientific, Waltham, MA) dispenser. After the assay plates were incubated at 37C/5% CO2 for 5 hrs, 23 nL of compounds dissolved in DMSO, positive controls or DMSO only was transferred to the assay plate by a pintool work station (Kalypsys, San Diego, CA). The plates were incubated at 37C/5% CO2 for 16 hrs. After 1 uL of LiveBLAzer B/G FRET substrate was added using a Flying Reagent Dispenser (FRD) (Aurora Discovery, San Diego, CA), the assay plates were incubated at room temperature for 2 hrs. The fluorescence intensity was measured by an Envision (PerkinElmer, Shelton, CT) plate reader. Cell viability using CellTiter Glo viability assay (Promega, Madison, WI) was also measured by adding 4 ul/well of CellTiter-Glo reagent into the same assay plate using a FRD. After 30 min incubation at room temperature, the luminescence intensity in the plates was measured using a ViewLux (PerkinElmer) plate reader.
% is set by controls: 0 for no effect and ±100 for the full control effect; potency is the fitted concentration of half-maximal effect.

Compared with CCCCCCCC/C=C\CCCCCCCC(=O)N(CCO)CCO, CC/C=C/C/C=C/C/C=C/CCCCCCCC(=O)OCC is higher in max response: -24.9% for the first, -18.4% for the second.

Compared with CC(C)S, CC(C)OCC1CO1 (stereo not given) is lower in max response: 14.7% for the first, 0.394% for the second.

First: Cc1ccc2ccc3cccc4ccc1c2c34
Second: Cc1c2ccccc2c(C)c2c1ccc1ccccc12
The max response of the first is higher: 2.48% for the first, -7.46% for the second.

First: Cc1cc(=O)oc2cc(O)cc(O)c12
Second: Cc1ccc(N)cc1[N+](=O)[O-]
The max response of the first is higher: 0.736% for the first, -10.7% for the second.

First: COc1ccc(C)cc1N
Second: Cc1c(N)cccc1Cl
The max response of the first is lower: -10.4% for the first, -6.28% for the second.

Compared with c1ccc(SCCSc2ccccc2)cc1, Brc1ccc(-c2ccccc2)cc1 is lower in max response: 1.28% for the first, -10.1% for the second.

First: CCC(Cl)CC(Cl)C(Cl)C(Cl)C(Cl)C(C)Cl (stereo not given)
Second: C=CC(C)(O)CCCC(C)CCCC(C)CCCC(C)C (stereo not given)
The max response of the first is lower: -9.68% for the first, 0.618% for the second.

First: S=C(NC1CCCCC1)NC1CCCCC1
Second: Cc1ccccc1OCC1CO1 (stereo not given)
The max response of the first is lower: -8.66% for the first, 0.854% for the second.

First: O=[N+]([O-])c1cc(Cl)c(Cl)c(Cl)c1Cl
Second: O=C(Cl)c1ccc([N+](=O)[O-])cc1
The max response of the first is lower: -4.59% for the first, 1.64% for the second.

Compared with CCCCCCCCOc1ccc(C(=O)O)cc1, CCCCCCN is lower in max response: -6.08% for the first, -8.85% for the second.

Going from C=C(C#N)C(=O)OCC to NC(=O)Nc1nc2ccccc2[nH]1, the max response rises from -14.3% to -9.91%.

First: Cc1cc(-c2ccc(N=Nc3cc(S(=O)(=O)O)c4ccccc4c3N)c(C)c2)ccc1N=Nc1cc(S(=O)(=O)O)c2ccccc2c1N
Second: CN(C)c1ccc(C(=N)c2ccc(N(C)C)cc2)cc1
The max response of the first is lower: -27.3% for the first, -25.3% for the second.

Compared with CCCCC(CC)COP(=O)(OCC(CC)CCCC)OCC(CC)CCCC (stereo not given), CCCCNCC is higher in max response: -10.8% for the first, 3.95% for the second.

Compared with C=CC1CO1 (stereo not given), Brc1cc(Br)c(Oc2cc(Br)c(Br)cc2Br)cc1Br is higher in max response: -12.7% for the first, -7.08% for the second.

For c1ccc(Nc2cccc3ccccc23)cc1, the max response was -11.3% and -26.9%.
In the case of CC(=O)CC(=O)Nc1ccccc1, the max response is reported as -0.0894% and -4.18%.
For Nc1ccc2c(c1)C(=O)c1ccccc1C2=O, the max response was -14.7% and -7.62%.
With Brc1cc(Oc2cc(Br)c(Br)c(Br)c2Br)c(Br)c(Br)c1Br the max response was 3.78% and -22.3%.
For Cc1ccc(S(N)(=O)=O)cc1, the max response was 3.25% and -8.35%.
In the case of COc1cc(-c2ccc(N=C=O)c(OC)c2)ccc1N=C=O, the max response is reported as 21.7% and 2.99%.
With c1ccc2c(c1)ccc1ccccc12 the max response was -0.337% and -2.44%.
For COc1ccc([N+](=O)[O-])cc1N, the max response was -6.61% and -1.85%.
With CCCCC(CC)COC(=O)COc1ccc(Cl)cc1Cl (stereo not given) the max response was -8.61% and -1.82%.
In the case of Nc1cc([N+](=O)[O-])ccc1O, the max response is reported as -7.79% and -12.9%.
With Oc1c(Cl)cc(Cl)c(Cl)c1Cl the max response was -1.59% and 6.5%.

In the case of Cc1c2ccccc2c(C)c2c1ccc1ccccc12, the Potency is reported as 44.7 µM (active).
